In PubChem BioAssay (NCI):
Compounds without any hit were thinned out: in the full panel of roughly 83,000, 20% have a hit.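 How to read the values: 0–100, growth inhibition (40 = 60% inhibited); 0, no net growth; -100 to 0, cell death (-40 = 40% of starting cells died; -100 = all dead).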 Values without a mark were called inactive. Activity calls are given as the source filed them. Rule for the calls: active = growth percent below 10; inactive = the rest.

Legend:
Assay in all cases: NCI-60 one-dose screen, 48 h (100 = growth as untreated, 0 = no growth, -100 = all killed)
Conditions in all cases: 10 µM unless noted
SR leukemia = tested on: SR leukemia
RPMI-8226 leukemia = tested on: RPMI-8226 leukemia
OVCAR-8 ovarian = tested on: OVCAR-8 ovarian
OVCAR-5 ovarian = tested on: OVCAR-5 ovarian
OVCAR-4 ovarian = tested on: OVCAR-4 ovarian
SK-OV-3 ovarian = tested on: SK-OV-3 ovarian
IGROV1 ovarian = tested on: IGROV1 ovarian
OVCAR-3 ovarian = tested on: OVCAR-3 ovarian
HS 578T breast = tested on: HS 578T breast
NCI/ADR-RES ovarian = tested on: NCI/ADR-RES ovarian

| SMILES | growth (SR leukemia) | growth (RPMI-8226 leukemia) | growth (OVCAR-8 ovarian) | growth (OVCAR-5 ovarian) | growth (OVCAR-4 ovarian) | growth (SK-OV-3 ovarian) | growth (IGROV1 ovarian) | growth (OVCAR-3 ovarian) | growth (HS 578T breast) | growth (NCI/ADR-RES ovarian) |
| --- | --- | --- | --- | --- | --- | --- | --- | --- | --- | --- |
| C=C(c1ccc(C(=O)NCCCn2ccnc2)cc1)c1cc2c(cc1C)C(C)(C)CCC2(C)C | -27.2% (active) | 22.7% | 40% | 33.3% | 37% | 4.17% (active) | 7.28% (active) | 25.7% | 59.7% | 5.05% (active) |
| CC1OC(n2c3ccccc3c3c4c(c5c6ccccc6[nH]c5c32)C(=O)N(CCN2CCOCC2)C4=O)CC(O)C1O (stereo not given) | 10.7% | 27.8% | 32.4% | 61.7% | 46.5% | 6.84% (active) | 48.3% | 48.2% | 63.6% | 26.4% |
| NC(N)=NC1CCCCC1 | 92.6% | 85.6% | 98.5% | 109% | 105% | 107% | 107% | -50.3% (active) | 107% | 98% |
| CCN(CC)CCCC(C)Nc1ccnc2ccc(Oc3ccccc3)cc12 (stereo not given) | 14.6% | 76.7% | 76.7% | 88.6% | 66.6% | 114% | 77% | 76.8% | 82% | 92.8% |
| Oc1ccc(-c2nc3ccccc3s2)cc1CN(Cc1ccccn1)Cc1ccccn1 | 7.98% (active) | 13.2% | 9.43% (active) | 40.9% | 18% | 7% (active) | 15% | 26.2% | 41.6% | -37.2% (active) |
| CCN(CC)c1ccc2c(cc1=O)[C@@H](NC(C)=O)CCc1cc(OC)c(OC)c(OC)c1-2 | -14.1% (active) | 14.9% | 12.3% | 54.1% | 48.2% | 24.3% | 28% | -24.9% (active) | 40.5% | 85.7% |
| Cc1nn(-c2ccccc2)c2nc3c(nc12)C1=NCCN1C(c1ccc(Cl)cc1)N3 (stereo not given) | 6.3% (active) | 45.6% | 87.5% | 91% | 80.3% | 104% | 88.8% | 95.4% | 60.7% | 98.6% |
| CCOC(=O)C(Cc1ccccc1)n1c(O)c(/C=N/c2ncc(Cc3ccc(Cl)cc3Cl)s2)sc1=S (stereo not given) | 27.8% | -7.55% (active) | 2.66% (active) | 38.9% | 25.6% | 0.0373% (active) | 37.6% | 17.9% | -3.53% (active) | 5.71% (active) |
| COc1ccccc1CNCCCN1C(=O)c2ccc3c4c(ccc(c24)C1=O)C(=O)N(CCCNCCCN)C3=O | 10% | 17.5% | -24.4% (active) | 37.9% | -99.3% (active) | 34.7% | -2.92% (active) | -19.3% (active) | 30.7% | 33.7% |
| CC(C)(C)[Si](C)(C)OC1[C@@H](CNC(N)=O)O[C@@H](n2cnc3c(NC(=O)Nc4ccccc4)ncnc32)[C@H]1O[Si](C)(C)C(C)(C)C (stereo not given in full) | 6.81% (active) | 47.6% | 59.9% | 82.5% | 50.3% | 93.6% | 56.1% | 61.1% | 58.7% | 58.5% |
| COc1cc2ncnc(Nc3ccc(S(=O)(=O)Nc4nccs4)cc3)c2cc1OCCCN1CCOCC1 | 108% | 106% | 103% | 106% | 107% | 96.2% | 106% | 101% | 99.9% | 102% |
| CNCCCn1c2c(c3ccc(Cl)cc3c1=O)C(=O)c1cc(OC)cnc1-2 | -33.5% (active) | -56.3% (active) | 40.8% | 91.9% | 58.8% | 23.7% | 50.3% | 49.3% | 71.7% | 46.5% |
| O=C(Nc1ccc(Br)cc1)Nc1cccc(Br)c1 | 38% | 8.97% (active) | 48.8% | 76.8% | 28.8% | 75.2% | 25.5% | 16.2% | 76% | 46.4% |
| Clc1ccccc1CNc1c2ccccc2nc2ccccc12 | 0.495% (active) | -26.9% (active) | 23.8% | 32.6% | 13.1% | 54.9% | 17.8% | 53.6% | 50% | 23.8% |
| COc1ccc(-c2ccc(-c3ccc(C(=N)N)s3)s2)cc1 | -40.6% (active) | -57.5% (active) | -66.9% (active) | -92.6% (active) | -56.4% (active) | -88.9% (active) | -57.2% (active) | -80.8% (active) | -56.8% (active) | -61.7% (active) |
| OC(COCc1ccccc1)COCc1ccccc1 | 89.2% | 109% | 106% | 108% | 107% | 103% | 108% | 94.7% | 122% | 127% |
| COc1ccc(C(=O)O)cc1.[Ag] | 60.1% | 103% | 105% | 104% | 117% | 114% | 110% | 99.7% | 96.1% | 99.5% |
| C[C@@H]1CC2C3CCC4=CC(=O)C=C[C@]4(C)[C@@]3(Cl)[C@@H](O)C[C@]2(C)[C@@]1(OC(=O)c1ccco1)C(=O)CCl (stereo not given in full) | 54.6% | 55.9% | 53% | 83.1% | 67.7% | 54.1% | 76.3% | 89.3% | 67.2% | 39.9% |
| CCSCC1CC(O)(c2ccccc2)C(c2ccccc2)C(c2ccc(F)cc2)O1 (stereo not given) | 1.33% (active) | -16.1% (active) | 1.93% (active) | -2.48% (active) | -9.01% (active) | 6.98% (active) | 11.2% | -62.9% (active) | -35.3% (active) | -24.8% (active) |
| CCOC(=O)C1=C(C(=O)OCC)N(c2cc(OC)c(OC)c(OC)c2)C(N)=C(C#N)C1c1cc(=O)[nH]c2ccccc12 (stereo not given) | 93.5% | 114% | 105% | 101% | 101% | 97% | 98.2% | 110% | 97.2% | 101% |
| CCN(CC)c1cc(C)c(Cc2c(OC)ccc3ccccc23)cc1C | 85.5% | 102% | 96.8% | 102% | 96.9% | 83.4% | 88.6% | 106% | 81% | 103% |
| c1ccc(-c2ccc(-c3ccccc3)[nH]2)cc1 | 96.1% | 79.7% | 101% | 104% | 75.8% | 107% | 85.8% | 106% | 100% | 96.4% |
| COc1cc(NCC(O)CN(CC(C)C)CC(C)C)c2ncccc2c1 (stereo not given) | 50.6% | 37.6% | 63.3% | 101% | 19.5% | 87.4% | 74.3% | 47.4% | 84.7% | 92.4% |
| CCCCCCCCN(CCCCCCCC)C(=O)CCl | 83.1% | 106% | 89.4% | 120% | 97% | 109% | -18.2% (active) | 108% | 85.1% | 94.7% |
| COc1ccc(-c2nc(SCCC(C)C)nc(Nc3ccc(C(=O)O)cc3)c2C#N)cc1 | 77.3% | 62.9% | 93.9% | 105% | 89.2% | 109% | 110% | 97.5% | 94.2% | 102% |
| CC(=O)Nc1ccc(/C=N/N2CCCCCC2)cc1 | 96.2% | 116% | 101% | 96.7% | 99.1% | 99.9% | 111% | 99.4% | 96.3% | 103% |
| CCCCOC(=O)c1cc(O)c(O)c(O)c1 | 44.5% | 59.2% | 68.6% | 92.2% | 58.9% | 85.1% | 55.6% | 61.8% | 86.4% | 74.4% |
